Structures are written as SMILES. Records with an inconclusive call do not appear. Calls of active or inactive are those of the source. How the source made its calls: active means hit-call score of the fitted dose curve at least 0.9, where 1 is the maximum; inconclusive means response in the unintended direction; inactive means score below 0.9.

Sequence of human Insulin-like Growth Factor 1 Receptor (IGF1R), IGF1R (gene 3480) (P08069 whole entry, looked up): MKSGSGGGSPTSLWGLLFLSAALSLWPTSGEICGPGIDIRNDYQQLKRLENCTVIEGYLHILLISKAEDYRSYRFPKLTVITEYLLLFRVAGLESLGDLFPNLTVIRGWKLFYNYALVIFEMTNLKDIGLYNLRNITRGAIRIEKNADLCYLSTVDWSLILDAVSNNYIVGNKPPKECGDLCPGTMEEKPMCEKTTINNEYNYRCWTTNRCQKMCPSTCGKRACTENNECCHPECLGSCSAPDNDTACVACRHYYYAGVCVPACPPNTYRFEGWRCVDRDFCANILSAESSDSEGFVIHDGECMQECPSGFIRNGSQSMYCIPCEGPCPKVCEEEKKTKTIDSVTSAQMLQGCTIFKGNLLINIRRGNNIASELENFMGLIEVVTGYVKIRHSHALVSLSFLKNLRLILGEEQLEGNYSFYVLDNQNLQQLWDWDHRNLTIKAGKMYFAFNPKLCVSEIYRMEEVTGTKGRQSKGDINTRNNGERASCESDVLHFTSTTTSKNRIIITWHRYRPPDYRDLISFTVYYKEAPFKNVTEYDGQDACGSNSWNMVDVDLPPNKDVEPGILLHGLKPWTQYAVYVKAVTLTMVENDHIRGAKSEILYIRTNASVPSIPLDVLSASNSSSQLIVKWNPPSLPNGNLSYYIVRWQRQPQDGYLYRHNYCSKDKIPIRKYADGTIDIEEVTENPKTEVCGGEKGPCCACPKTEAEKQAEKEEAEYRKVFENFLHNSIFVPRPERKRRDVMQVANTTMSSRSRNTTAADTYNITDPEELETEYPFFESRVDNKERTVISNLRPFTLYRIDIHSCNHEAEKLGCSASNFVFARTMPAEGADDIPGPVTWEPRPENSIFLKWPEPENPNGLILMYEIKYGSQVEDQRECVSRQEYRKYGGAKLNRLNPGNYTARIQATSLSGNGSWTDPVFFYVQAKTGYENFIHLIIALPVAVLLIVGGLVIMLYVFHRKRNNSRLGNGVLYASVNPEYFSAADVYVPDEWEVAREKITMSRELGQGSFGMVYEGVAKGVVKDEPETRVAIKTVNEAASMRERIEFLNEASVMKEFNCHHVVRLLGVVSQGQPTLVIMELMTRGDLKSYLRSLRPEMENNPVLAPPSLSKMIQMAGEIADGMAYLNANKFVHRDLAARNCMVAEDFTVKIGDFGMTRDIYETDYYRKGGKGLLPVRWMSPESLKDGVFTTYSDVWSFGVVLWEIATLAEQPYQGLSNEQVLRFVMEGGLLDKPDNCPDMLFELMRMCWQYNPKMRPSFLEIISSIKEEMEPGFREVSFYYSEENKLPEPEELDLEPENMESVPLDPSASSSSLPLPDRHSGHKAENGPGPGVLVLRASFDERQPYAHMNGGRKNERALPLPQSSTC

The experiment deals with human Insulin-like Growth Factor 1 Receptor (IGF1R), IGF1R (gene 3480) (UniProt P08069). The experiment in a line: NVS_ENZ_hIGF1R: NovaScreen (NVS) Enzymatic Assay for human Insulin-like Growth Factor 1 Receptor (IGF1R). As to the method:
NVS_ENZ_hIGF1R is a biochemical, single-readout assay that uses extracted gene-proteins in a cell-free assay. Measurements were taken 1 hour after chemical dosing in a 384-well plate.NVS_ENZ_hIGF1R is one of one assay component(s) measured or calculated from the NVS_ENZ_hIGF1R assay. It is designed to make measurements of enzyme activity, a form of enzyme reporter, as detected with fluorescence intensity signals by Fluorescence and electrophoretic mobility shift technology.Data from the assay component NVS_ENZ_hIGF1R was analyzed into 1 assay endpoint. This assay endpoint, NVS_ENZ_hIGF1R, was analyzed in the positive analysis fitting direction relative to DMSO as the negative control and baseline of activity. Using a type of enzyme reporter, loss-of-signal activity can be used to understand changes in the enzymatic activity as they relate to the gene IGF1R. Furthermore, this assay endpoint can be referred to as a primary readout, because this assay has produced multiple assay endpoints where this one serves a enzymatic activity function. To generalize the intended target to other relatable targets, this assay endpoint is annotated to the kinase intended target family, where the subfamily is receptor tyrosine kinase.
Binding assays used specific radioligands (tritiated, iodinated) with non-radioactive competitive displacement ligands in agonist or antagonist protocols (as indicated) and various reference compounds and inhibitors to titrate specific binding to receptors and transporters. Most enzyme assays (CYPs, kinases, phosphatases, proteases, HDACs) used recombinant protein and specific substrates (fluorescence mostly, some colorimetric and radioactive) and inhibitors, followed by a biochemical separation of substrate and product. All assays for the biochemical HTS were initially run in duplicate at a single concentration (10 uM for CYP450 assays and 25 uM for all others). Assay-chemical combinations meeting a pre-defined threshold (e.g., 30% inhibition and other criteria defined below) were then run in singleton concentration-response format with maximum concentration of 20 uM for CYPs and 50 uM for all others. Each assay was run with positive and negative controls, and concurrent controls on every plate. The follow-up (secondary) screen tested active chemical-pairs in concentration series, as well as a few additional assays not tested in the primary screen, some selected negative inactives, and several cases re-run in the concentration series for confirmatory purposes.
Take `CCCCc1ccc2c(n1)[C@@H](c1ccc(OC)cc1C[C@H](C)C(=O)O)[C@H](C(=O)O)[C@H]2c1ccc2c(c1)OCO2`: the result was inactive. In the case of `CCCCCCCC/C=C\CCCCCCCC(=O)OC[C@@H](O)[C@H]1OC[C@H](O)[C@H]1O`, the outcome was inactive. Turning to `c1ccc(C(O[C@@H]2CCCN(CCc3ccc4c(c3)OCO4)C2)c2ccccc2)cc1`, the molecule was classed as inactive.

One may read the AC50 as the concentration at which the activity in the assay is half-maximal. On to `O=C(O)CC(O)(CC(=O)O)C(=O)O`, for which the AC50 is 5.18 µM (active). Consider `CN(C)C(=O)NC1(c2ccccc2)CCN(CCC[C@]2(c3ccc(Cl)c(Cl)c3)CCCN(C(=O)c3ccccc3)C2)CC1`, for which the outcome was inactive.

As to `CC(C)c1cccc(C(C)C)c1NC(=O)NS(=O)(=O)c1cc(C(C)(C)O)co1`, the outcome was inactive.

Turning to `COc1cc(C(=O)NC2CCN(C)CC2)ccc1Nc1ncc2c(n1)N(C1CCCC1)CC(F)(F)C(=O)N2C`, the AC50 is 23.2 µM (active).

The values above are taken from PubChem BioAssay AID2283162 (EPA ToxCast).
